Screening results deposited in PubChem by several laboratories.
This is a sample that favours compounds with a hit; in the whole collection about 3.8% have one here.
HSP90 inh: blocks HSP90-mediated luciferase refolding in reticulocyte lysate. Rabbit reticulocyte lysate, luciferase refolding luminescence, 3 h. inhibition, % at 5.6 µM. 290,000 tested, 0.91% active. AID 1789;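 active = inhibition above the screen-wide mean plus 3 SD, computed separately per campaign, cut at about 16% in these data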;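 note: 0% = DMSO wells and 100% = 60 µM geldanamycin wells; inhibitors lower the luminescence because luciferase stays unfolded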
HSF1 activator: increases HSF-1 driven luciferase reporter signal. NIH3T3-HGL HSF-1 luciferase reporter, MG132, 8 h; 100% = twice DMSO control signal. activation, % at 9 µM. 300,000 tested, 1.7% active;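 active = mean replicate activation of at least 50% with a set share of replicates each reaching 50%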;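 note: 0% = median of the neutral control wells and 100% = twice that signal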
HSF1 inh: HSF1 inhibition; NIH3T3-HGL HSE-luciferase, MG132-induced, luminescence 8 h; hits give low values; activity change, negative = inhibition, % at 7.5 µM (by protocol); 300,000 tested, 0.77% active; AID 2098;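 active = more than half of replicate wells show activity change below -50%, luminescence cut by over half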;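 note: luciferase reports HSF-1 transcriptional activity via heat shock element; 0% = median of DMSO wells and -100% = zero luminescence signal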
Hsp70 act: switches on Hsp70 transcription; HeLa Hsp70 promoter luciferase reporter, luminescence; scaled: vehicle 0, proteasome-inhibitor control 100%; activation, % at 10 µM; 200,000 tested, 0.04% active; AID 1203;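 active = activation above the mean across all tested compounds plus 3 SD, cutoff set per campaign, cut at about 5.5% in these data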;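 note: 100% = MG132 at 30 µM as the positive control and 0% = DMSO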
p-CIP stab down: p/CIP protein destabilization. Q05BA5. F442A p/CIP-EGFP cells, EGFP fluorescence, 16 h. decrease of EGFP signal, % at 10 µM. 290,000 tested, 0.01% active. AID 1984;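 active = EGFP signal decrease of at least 30% at 10 µM or well 3 SD below plate mean, unless failing retest; inactive = the rest, including hits failing retest or dose response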
NALP1 inh: inhibitors of NALP1 inflammasome in yeast; S. cerevisiae NALP1/ASC/caspase-1 growth, X-gal OD620, 72 h; inhibition, % at 10 µM; 280,000 tested, 0.61% active; in the data active = inhibition mostly above about 24%, no sharp cut-off; inactive = mostly below about 32%
The depositor's hits bear a star; . = no result given.

SMILES | HSP90 inh | HSF1 activator | HSF1 inh | Hsp70 act | p-CIP stab down | NALP1 inh
Cc1cccc(/N=C/c2sc3ccccc3c2O)n1 | 6 | 13 | 4 | . | -12 | 2
O=C1CCCCC1Sc1nnc(Nc2ccccc2)s1 (configuration not stated) | -3 | 46 | 36 | 0 | 0 | 8
OCC[C@@H]1C[C@H](O)[C@@H](O)[C@]2(Cc3ccccc3CO2)O1 | -4 | 4 | -2 | . | 4 | 9
CCc1nnc(NC(=O)C2CCCN2S(=O)(=O)c2ccc(C)cc2)s1 (configuration not stated) | 1 | -25 | -6 | -1 | -2 | 29
Cc1ccc(-c2nnn(CC(=O)N(Cc3cccs3)C(C(=O)NC3CCCC3)c3ccncc3)n2)cc1 (configuration not stated) | 4 | -55 | -55* | 0 | -9 | 14
Cc1cc(Cl)ccc1OCC(=O)NCC(c1cccs1)N1CCOCC1 (configuration not stated) | . | 11 | 17 | . | . | .
CCn1c(O)c(N=NC(=O)CNC(=O)/C=C/c2ccccc2)c2ccccc21 | -2 | 5 | -5 | . | -8 | 12
CCC(NS(=O)(=O)c1ccc(C)cc1)C(=O)N1CCOCCOCCOCCOCC1 (configuration not stated) | 0 | -4 | 4 | . | -1 | 5
CCC(C)[C@H](NC(=O)C1CC(=O)N(c2ccc3c(c2)OCCO3)C1)C(=O)N1CCCCC1 (some centres not stated) | -1 | -7 | -1 | . | -2 | 5
COc1ccc(C[C@H]2CN3C(=NC[C@@H]3Cc3ccccc3)N2CCNC(=O)c2ccc(C)c(Br)c2)cc1 | 17* | 26 | 6 | 0 | 5 | 3
CCn1c(COc2ccccc2)nnc1SCc1ccc(C#N)cc1 | 0 | 56* | 38 | 0 | -6 | 9
CCn1cc(C2=NC(CC(C)C)CO2)c2ccccc21 (configuration not stated) | -3 | 13 | 6 | . | -5 | 19
CC1=CC(=C2C(=O)c3ccccc3C2=O)C=C(C)O1 | -1 | 44 | 7 | -1 | 11 | 14
CCn1nnc(NC(=O)C(C)(c2ccccc2)c2ccccc2)n1 | 1 | 0 | -1 | 0 | -5 | 10
O=C(COC(=O)CNC(=O)c1ccccc1F)Nc1cccnc1Cl | -6 | -81 | -77* | 0 | 14 | -1
CC1C(=O)NN=C1C(=O)N/N=C\C(Br)=C\c1ccccc1 (configuration not stated) | -4 | 213* | 153 | 0 | -11 | 21
O=C1CC(c2ccco2)CC2=C1C=Nc1ccccc1N2 (configuration not stated) | 1 | 11 | 1 | 0 | -3 | -4
CCN1C(=O)N(C)[C@@H](c2ccccc2)C(C(=O)OC)=C1C | . | -6 | -1 | . | -9 | -5
COc1cc(-c2nc3ccccc3s2)ccc1O | 3 | 27 | 21 | 0 | 1 | 11
O=C(CSc1nc2ncccc2[nH]1)c1cccc([N+](=O)[O-])c1 | 2 | 66* | 28 | 0 | 9 | 17
COc1cc(/C=C2/CC/C(=C/c3ccc(O)c(OC)c3)C2=O)ccc1O | 0 | 6 | 9 | . | -11 | .
COc1cccc(-n2nnc3c(=O)n(Cc4ccc(Cl)cc4)cnc32)c1 | 1 | 3 | 5 | 0 | 3 | 25
Cc1ccc(O)c(-c2cc(-c3ccccc3C)[nH]n2)c1 | -6 | 162* | 123 | 0 | -8 | 6
CCN1C(=NCCc2cccs2)N[C@@H](c2cccs2)C(C(=O)OC)=C1C | 0 | -69 | -60* | . | -10 | 26
Cc1cc(OC(F)F)ccc1NC(=O)Nc1ccc2c(c1)OCO2 | -4 | 3 | -4 | . | -2 | 14
SMILES | HSP90 inh | HSF1 activator | HSF1 inh | Hsp70 act | p-CIP stab down | NALP1 inh
COc1ccc(C(=O)OCC(=O)NC(C)CCc2ccccc2)c(OC)c1 (configuration not stated) | 2 | 11 | -4 | . | -7 | -5
O=C(CCCn1c(=S)[nH]c2ccc(Br)cc2c1=O)NCC1CCCO1 (configuration not stated) | 4 | 72* | 25 | 0 | -8 | -9
CCOC(=O)c1ccc2nc(NC(=O)c3ccco3)sc2c1 | 3 | 69* | 28 | 0 | 3 | -2
COc1cc(OC)cc(-c2cc3nc(C)c(CCC(=O)NCc4ccccc4)c(C)n3n2)c1 | 13 | -53 | -57* | . | 0 | .
O=C(NCCCNC(=O)c1cnccn1)c1ccc(Cl)c(Cl)c1 | 3 | -12 | -5 | . | -17 | -5
O=[N+]([O-])c1cc(Cl)ccc1N1CCCC1 | 0 | 10 | -6 | 0 | 2 | -5
Cc1ccc(-c2nnc(-c3cccc(Br)c3)o2)cc1 | 3 | 64* | 30 | 0 | -4 | -14
Cc1ccc(NS(=O)(=O)c2cc(NC(=O)c3ccc4c(c3)NC(=O)CS4)ccc2C)c(C)c1 | 17* | -13 | -3 | 0 | 12 | 4
Clc1ccc(-c2cn3cc(Br)ccc3n2)cc1Cl | -1 | -16 | -18 | 0 | 9 | 33
COc1ccc(/C=N/NC(=O)CC(=O)NCc2cccnc2)c(OC)c1 | 5 | 5 | 1 | 0 | 7 | .
CCCCS/C(N)=N/N=C/c1ccccc1O | -7 | 87* | 26 | 0 | 4 | 9
CN(CC(=O)NCCc1ccc(Cl)cc1)S(=O)(=O)c1cccs1 | 1 | 2 | 5 | . | -11 | 0
COc1ccc(OCC(=O)Nc2ccc3c(c2)nc(CCN2CCCCC2)n3C)cc1 | -1 | 63* | 40 | . | -4 | 5
NC(=O)c1c(NC(=O)C2CCCO2)sc2c1CCCC2 (configuration not stated) | -2 | 42 | -4 | 0 | -5 | 24
CN(C)C(CNC(=O)c1ccc(NS(=O)(=O)c2ccc(F)c(F)c2)cc1)c1ccccc1 (configuration not stated) | . | -4 | -2 | . | . | .
COc1cc(C(=O)NCC2CCCO2)ccc1OCc1ccc(Cl)cc1Cl (configuration not stated) | . | 72* | 53 | . | . | .
C=C1CCN([C@@H](CC(C)C)C(=O)Nc2nc3ccc(Cl)cc3s2)S(=O)(=O)c2ccccc21 | . | 1 | 7 | . | . | .
COC(=O)c1ccc(COc2ccc(Cl)cc2)o1 | -3 | 24 | 3 | . | -6 | 24
O=C(NCc1cccnc1)c1c[nH]c2cc3c(cc2c1=O)OCCO3 | 16* | -33 | -33 | 0 | -15 | 10
CC(C)N(Cc1cn[nH]c1-c1ccc(-c2ccccc2)cc1)Cc1nccn1C | -2 | 59* | 29 | 0 | -17 | -9
CC(C)(C)[C@H]1CCC(=O)N([C@H](CN=[N+]=[N-])Cc2ccccc2)CC1 | 1 | 0 | 2 | . | -6 | -2
Cn1cc([N+](=O)[O-])c(C(=O)Nc2nc(-c3ccc(Cl)cc3)cs2)n1 | 8 | 140* | 102 | 1 | -9 | 35
CCNC(=O)Oc1ccc[nH]c1=O | 3 | 7 | 1 | . | 5 | 37*
CCC1(c2ccccc2)NC(=O)N(CC(=O)NCc2ccccc2OC)C1=O (configuration not stated) | 6 | 107* | 60 | . | -13 | 9
CCC(C(=O)Nc1ccc(S(=O)(=O)N2CCN(C)CC2)cc1)c1ccccc1 (configuration not stated) | -2 | -7 | 2 | . | 2 | 21
COc1ccc(OC)c(NC(=S)N2CCN(C(=O)C3CCCO3)CC2)c1 (configuration not stated) | -5 | 3 | -1 | . | -1 | 8
